About 21,000 targets were measured; listed, in parts, are those with the largest changes and a random draw of the rest.
Compound: CC1Cc2ccccc2N1C(=O)C1CCCN(C1)C(=O)CCl (mixture of isomers) [TRIM25 ligand 11 (diastereomer mixture)]
Assay: probe-labelled cysteine peptide fold change vs DMSO (competition) (log2 fold change); higher = less target engagement (more negative = stronger competition)
Conditions: THP-1, incubation time: 4 h
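Also: competitive chemoproteomic profiling in live THP-1 cells with an iodoacetamide desthiobiotin (IA-DTB) probe, comparing probe-labelled peptide intensities in compound-treated cells against DMSO-treated controls.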

Sequence of UniProt O60879 (O60879 whole entry, looked up): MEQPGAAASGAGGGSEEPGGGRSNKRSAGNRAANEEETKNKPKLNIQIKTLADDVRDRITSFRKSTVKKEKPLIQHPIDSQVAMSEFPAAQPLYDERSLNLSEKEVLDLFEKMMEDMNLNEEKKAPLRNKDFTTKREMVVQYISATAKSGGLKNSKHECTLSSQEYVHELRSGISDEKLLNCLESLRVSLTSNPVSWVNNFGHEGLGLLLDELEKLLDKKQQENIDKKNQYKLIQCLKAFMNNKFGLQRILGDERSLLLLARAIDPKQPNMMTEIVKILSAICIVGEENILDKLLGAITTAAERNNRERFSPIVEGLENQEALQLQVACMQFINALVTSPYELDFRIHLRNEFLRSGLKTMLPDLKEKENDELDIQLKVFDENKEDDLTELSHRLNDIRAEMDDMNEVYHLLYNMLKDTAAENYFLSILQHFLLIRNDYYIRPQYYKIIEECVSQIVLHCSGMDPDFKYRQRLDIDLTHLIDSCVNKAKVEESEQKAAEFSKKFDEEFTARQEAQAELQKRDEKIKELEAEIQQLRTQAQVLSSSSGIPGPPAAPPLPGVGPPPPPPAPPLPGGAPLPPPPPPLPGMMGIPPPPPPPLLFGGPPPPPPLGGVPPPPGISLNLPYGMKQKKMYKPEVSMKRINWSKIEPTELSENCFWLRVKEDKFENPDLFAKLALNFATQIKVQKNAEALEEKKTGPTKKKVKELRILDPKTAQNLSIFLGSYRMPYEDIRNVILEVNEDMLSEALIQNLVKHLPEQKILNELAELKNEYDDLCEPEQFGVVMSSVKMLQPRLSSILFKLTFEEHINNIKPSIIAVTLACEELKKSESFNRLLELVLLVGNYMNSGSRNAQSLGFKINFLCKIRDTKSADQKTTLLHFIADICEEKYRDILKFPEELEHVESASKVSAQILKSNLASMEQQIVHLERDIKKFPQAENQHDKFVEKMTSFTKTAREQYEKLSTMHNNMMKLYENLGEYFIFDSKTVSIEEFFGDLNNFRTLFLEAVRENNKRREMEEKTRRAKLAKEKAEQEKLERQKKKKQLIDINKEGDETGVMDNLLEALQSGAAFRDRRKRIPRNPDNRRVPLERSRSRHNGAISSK
Sequence of UniProt Q5T1V6 (Q5T1V6 whole entry, looked up): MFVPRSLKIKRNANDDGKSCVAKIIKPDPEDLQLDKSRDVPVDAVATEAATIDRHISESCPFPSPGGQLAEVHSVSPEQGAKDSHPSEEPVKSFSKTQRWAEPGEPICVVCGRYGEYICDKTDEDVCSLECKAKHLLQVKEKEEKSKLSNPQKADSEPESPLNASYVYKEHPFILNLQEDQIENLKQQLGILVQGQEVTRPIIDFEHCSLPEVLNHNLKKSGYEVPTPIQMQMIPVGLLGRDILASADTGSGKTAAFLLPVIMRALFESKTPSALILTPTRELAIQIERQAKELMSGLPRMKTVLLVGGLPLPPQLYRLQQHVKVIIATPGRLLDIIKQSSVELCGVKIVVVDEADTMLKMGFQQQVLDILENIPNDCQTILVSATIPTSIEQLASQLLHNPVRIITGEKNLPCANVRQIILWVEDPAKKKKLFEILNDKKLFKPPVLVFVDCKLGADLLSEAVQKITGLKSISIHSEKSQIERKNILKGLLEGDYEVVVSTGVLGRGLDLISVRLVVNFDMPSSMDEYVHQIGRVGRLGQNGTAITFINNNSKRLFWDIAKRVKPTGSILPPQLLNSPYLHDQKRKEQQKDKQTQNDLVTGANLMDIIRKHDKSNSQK
Sequence of UniProt Q9BVJ7 (Q9BVJ7 whole entry, looked up): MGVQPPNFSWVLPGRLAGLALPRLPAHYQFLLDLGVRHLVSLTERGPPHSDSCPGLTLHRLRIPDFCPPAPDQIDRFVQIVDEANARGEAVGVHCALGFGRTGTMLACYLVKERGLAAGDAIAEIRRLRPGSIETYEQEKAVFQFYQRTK
Sequence of UniProt P50570 (P50570 whole entry, looked up): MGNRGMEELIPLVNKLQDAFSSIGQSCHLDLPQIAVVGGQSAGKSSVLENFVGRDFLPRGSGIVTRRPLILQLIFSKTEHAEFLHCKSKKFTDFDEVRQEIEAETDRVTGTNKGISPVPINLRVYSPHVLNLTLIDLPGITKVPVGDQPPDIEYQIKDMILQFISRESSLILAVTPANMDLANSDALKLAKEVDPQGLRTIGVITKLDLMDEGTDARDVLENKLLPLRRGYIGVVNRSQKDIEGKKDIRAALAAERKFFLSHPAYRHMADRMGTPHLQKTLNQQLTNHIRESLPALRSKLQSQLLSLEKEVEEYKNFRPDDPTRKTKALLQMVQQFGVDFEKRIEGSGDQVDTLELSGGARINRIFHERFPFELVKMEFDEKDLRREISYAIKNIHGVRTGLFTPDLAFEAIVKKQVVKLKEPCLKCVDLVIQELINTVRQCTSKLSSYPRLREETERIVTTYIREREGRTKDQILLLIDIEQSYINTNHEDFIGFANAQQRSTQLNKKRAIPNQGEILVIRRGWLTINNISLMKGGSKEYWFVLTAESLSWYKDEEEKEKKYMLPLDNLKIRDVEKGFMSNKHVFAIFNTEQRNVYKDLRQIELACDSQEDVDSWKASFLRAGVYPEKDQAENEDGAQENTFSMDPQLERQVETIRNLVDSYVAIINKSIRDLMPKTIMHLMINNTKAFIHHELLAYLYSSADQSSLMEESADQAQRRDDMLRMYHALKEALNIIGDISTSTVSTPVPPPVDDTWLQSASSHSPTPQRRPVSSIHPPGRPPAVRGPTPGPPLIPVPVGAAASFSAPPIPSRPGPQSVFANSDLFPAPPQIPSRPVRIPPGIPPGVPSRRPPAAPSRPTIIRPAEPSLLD
Sequence of UniProt P31146 (P31146 whole entry, looked up): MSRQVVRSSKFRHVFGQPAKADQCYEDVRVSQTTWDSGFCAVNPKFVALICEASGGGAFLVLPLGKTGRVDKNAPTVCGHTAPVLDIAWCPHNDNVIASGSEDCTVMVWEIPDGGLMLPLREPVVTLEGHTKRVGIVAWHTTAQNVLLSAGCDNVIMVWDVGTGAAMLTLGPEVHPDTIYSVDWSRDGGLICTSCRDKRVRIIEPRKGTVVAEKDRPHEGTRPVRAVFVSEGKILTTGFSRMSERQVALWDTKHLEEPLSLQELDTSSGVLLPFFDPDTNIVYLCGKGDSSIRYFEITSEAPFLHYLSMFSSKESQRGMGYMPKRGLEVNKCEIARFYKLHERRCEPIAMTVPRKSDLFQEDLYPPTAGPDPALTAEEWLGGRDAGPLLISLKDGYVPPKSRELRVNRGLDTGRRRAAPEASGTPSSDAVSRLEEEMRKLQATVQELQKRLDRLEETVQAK
Sequence of UniProt O43583 (O43583 whole entry, looked up): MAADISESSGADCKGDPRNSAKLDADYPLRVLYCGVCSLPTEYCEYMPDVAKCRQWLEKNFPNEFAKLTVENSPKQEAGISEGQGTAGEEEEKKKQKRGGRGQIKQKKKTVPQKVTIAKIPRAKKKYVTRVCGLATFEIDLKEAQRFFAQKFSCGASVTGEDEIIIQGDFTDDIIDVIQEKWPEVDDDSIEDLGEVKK
Sequence of UniProt Q92466 (Q92466 whole entry): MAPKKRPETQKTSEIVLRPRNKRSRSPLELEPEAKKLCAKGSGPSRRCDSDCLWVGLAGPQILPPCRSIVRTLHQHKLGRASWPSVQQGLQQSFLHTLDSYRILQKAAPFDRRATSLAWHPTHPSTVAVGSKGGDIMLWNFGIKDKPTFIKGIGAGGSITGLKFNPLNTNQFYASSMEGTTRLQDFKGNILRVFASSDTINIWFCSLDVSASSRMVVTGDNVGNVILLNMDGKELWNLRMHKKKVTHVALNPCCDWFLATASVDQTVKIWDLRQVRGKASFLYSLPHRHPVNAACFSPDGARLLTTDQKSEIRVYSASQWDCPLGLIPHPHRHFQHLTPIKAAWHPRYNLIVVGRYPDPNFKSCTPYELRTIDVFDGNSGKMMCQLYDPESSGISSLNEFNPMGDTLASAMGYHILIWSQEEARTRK
Sequence of UniProt Q86TI2 (Q86TI2 whole entry, looked up): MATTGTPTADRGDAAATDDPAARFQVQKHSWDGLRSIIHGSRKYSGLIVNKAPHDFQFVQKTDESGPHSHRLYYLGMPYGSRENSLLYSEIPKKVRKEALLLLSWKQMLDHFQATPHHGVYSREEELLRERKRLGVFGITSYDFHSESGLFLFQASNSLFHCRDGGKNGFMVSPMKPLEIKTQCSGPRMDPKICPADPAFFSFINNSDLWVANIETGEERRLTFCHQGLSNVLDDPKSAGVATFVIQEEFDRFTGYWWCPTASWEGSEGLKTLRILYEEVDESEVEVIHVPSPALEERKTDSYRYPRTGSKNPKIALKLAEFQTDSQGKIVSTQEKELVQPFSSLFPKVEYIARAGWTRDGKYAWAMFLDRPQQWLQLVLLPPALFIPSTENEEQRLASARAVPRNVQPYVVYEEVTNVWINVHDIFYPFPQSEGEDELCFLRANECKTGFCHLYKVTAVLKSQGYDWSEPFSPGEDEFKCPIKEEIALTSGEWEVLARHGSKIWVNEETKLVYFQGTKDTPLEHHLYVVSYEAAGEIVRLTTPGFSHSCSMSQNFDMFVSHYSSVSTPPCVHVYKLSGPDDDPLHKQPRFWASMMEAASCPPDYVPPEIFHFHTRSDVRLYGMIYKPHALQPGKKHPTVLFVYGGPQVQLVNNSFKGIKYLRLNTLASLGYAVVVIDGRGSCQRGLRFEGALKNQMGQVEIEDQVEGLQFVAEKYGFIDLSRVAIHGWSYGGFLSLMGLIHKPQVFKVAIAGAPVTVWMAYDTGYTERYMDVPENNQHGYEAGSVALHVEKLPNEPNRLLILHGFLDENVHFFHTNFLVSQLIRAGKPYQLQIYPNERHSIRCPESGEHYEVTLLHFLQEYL
Sequence of UniProt P48729 (P48729 whole entry, looked up): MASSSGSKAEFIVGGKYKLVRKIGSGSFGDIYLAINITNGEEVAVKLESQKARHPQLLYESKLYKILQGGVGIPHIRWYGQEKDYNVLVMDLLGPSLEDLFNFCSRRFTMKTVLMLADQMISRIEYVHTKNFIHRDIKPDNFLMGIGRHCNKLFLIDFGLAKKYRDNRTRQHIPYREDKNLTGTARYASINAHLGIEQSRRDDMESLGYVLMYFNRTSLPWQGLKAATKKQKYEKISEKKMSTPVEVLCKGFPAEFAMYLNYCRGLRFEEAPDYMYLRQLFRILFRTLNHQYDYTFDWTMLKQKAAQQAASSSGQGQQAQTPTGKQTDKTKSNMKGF

Target	probe-labelled cysteine peptide fold change (10 µM)	probe-labelled cysteine peptide fold change (50 µM)
DAXX_Q9UER7_106_AHSLFLASAEFCNILSR (UniProt Q9UER7)	0.442	1.38
CTNNA1_P35221_772_TIADHCPDSACK (UniProt P35221)	-0.0482	-0.0902
DHX9_Q08211_608+612_KDKDDDGGEDDDANCNLICGDEYGPETR (UniProt Q08211)	-0.128	-0.345
DNAJA1_P31689_271_RGEDLFMCMDIQLVEALCGFQK (UniProt P31689)	-0.021	0.281
CYTH1_Q15438_323_EVEDSKKPNCFELYIPDNK (UniProt Q15438)	-0.213	-0.14
DHX37_Q8IY37_766_LSCPITALGR (UniProt Q8IY37)	-0.0635	0.0316
DTWD2_Q8NBA8_143_FSEERDPELSTVCR (UniProt Q8NBA8)	0.148	0.0336
DHX37_Q8IY37_486_MLPAGGILVFLTGQAEVHALCR (UniProt Q8IY37)	0.281	0.563
DYNC1H1_Q14204_4438_QDLADVVQVCEGK (UniProt Q14204)	0.0826	0.0819
CUL2_Q13617_103_GADYMDCLYR (UniProt Q13617)	0.191	0.129
CORO1A_P31146_332_RGLEVNKCEIAR (UniProt P31146)	-0.603	-0.342
CSNK1A1_P48729_249_MSTPVEVLCK (UniProt P48729)	-0.305	-0.401
DDX42_Q86XP3_339+346_ELCQQIHAECK (UniProt Q86XP3)	-0.0625	-0.045
DAZAP1_Q96EP5_63_DPNCVGTVLASR (UniProt Q96EP5)	0.186	0.402
DUS3L_Q96G46_396_TVEVDFVDINVGCPIDLVYKK (UniProt Q96G46)	-0.169	-0.11
DUSP3_P51452_171_EIGPNDGFLAQLCQLNDR (UniProt P51452)	-0.408	-0.0736
CRYBG1_Q9Y4K1_594+609_EVQLPTCHSNEPEVVSVASCAPPQEEVLGNEHSHCTAELAAK (UniProt Q9Y4K1)	-0.0918	-0.248
DARS_P14868_130_IGSCTQQDVELHVQK (UniProt P14868)	0.0673	0.0472
CSMD2_Q7Z408-3_2_CDAHLR (UniProt Q7Z408)	-0.56	-0.972
DYNC1H1_Q14204_4644_GVAVLCTE (UniProt Q14204)	0.0055	0.0643
DSTN_P60981_39_AVIFCLSADK (UniProt P60981)	-0.0558	-0.00534
DIDO1_Q9BTC0_1449_MCADVR (UniProt Q9BTC0)	-0.0543	-0.242
DENND4B_O75064_180_GEGTPHTYCR (UniProt O75064)	0.0109	0.131
DOK3_Q7L591_493_KGPAPCDRP (UniProt Q7L591)	-0.0118	0.0304
CPT2_P23786_512_CSEAFVREPSR (UniProt P23786)	-0.197	-0.0581
DDX58_O95786_428_NTDEALDYICK (UniProt O95786)	0.0328	0.169

Target	probe-labelled cysteine peptide fold change (10 µM)	probe-labelled cysteine peptide fold change (50 µM)
DGKZ_Q13574_876_EASVPLGTVVVPGDSDLELCR (UniProt Q13574)	0.514	0.581
CTNNA2_P26232_792_IALYCHQLNICSK (UniProt P26232)	-0.0111	0.118
DCTN1_Q14203_677_YEHALSQCSVDVYKK (UniProt Q14203)	-0.0153	0.149
DUSP23_Q9BVJ7_95_GEAVGVHCALGFGR (UniProt Q9BVJ7)	-0.00709	0.14
CORO1C_Q9ULV4_39_VTWDSSFCAVNPR (UniProt Q9ULV4)	0.0602	-0.0375
DDX6_P26196_324_VHCLNTLFSR (UniProt P26196)	0.158	0.183
DHCR24_Q15392_393_CLQQALHTFQNDIHVYPIWLCPFILPSQPGLVHPK (UniProt Q15392)	0.14	-0.425
DNM2_P50570-3_427_CVDLVVSELATVIK (UniProt P50570)	-0.0402	0.0756
DDX21_Q9NR30_539_TGVCICFYQHK (UniProt Q9NR30)	-0.0402	-0.0081
DIAPH1_O60610_964_LQFSEQVENIKPEIVSVTAACEELR (UniProt O60610)	0.176	0.06
DDX28_Q9NUL7_453_DILLCTDIASR (UniProt Q9NUL7)	0.0908	0.0393
CRELD1_Q96HD1_229_CSGPEESNCLQCK (UniProt Q96HD1)	0.0143	-0.197
DDX17_Q92841_166+199_GGDVCPKPVFAFHHANFPQYVMDVLMDQHFTEPTPIQCQGFPLALSGR (UniProt Q92841)	-0.612	-0.604
DMRT1_Q9Y5R6_105_CNLIAER (UniProt Q9Y5R6)	1.19	0.0204
DDX46_Q7L014_501_RGAEIIVCTPGR (UniProt Q7L014)	0.161	0.296
COX17_Q14061_23+24_KPLKPCCACPETK (UniProt Q14061)	-0.386	-0.745
DDX59_Q5T1V6_208_QQLGILVQGQEVTRPIIDFEHCSLPEVLNHNLKK (UniProt Q5T1V6)	-0.239	-0.182
DDB2_Q92466_322_VYSASQWDCPLGLIPHPHR (UniProt Q92466)	0.0907	-0.0149
DENR_O43583_44_VLYCGVCSLPTEYCEYMPDVAK (UniProt O43583)	-0.0798	-0.0802
DYNC1H1_Q14204_1977_MLSAVSQQVQCIQEALREHSNPNYDK (UniProt Q14204)	-0.708	-0.193
CTSB_P07858_93_EQWPQCPTIK (UniProt P07858)	-0.026	-0.172
DCAF10_Q5QP82_412_NSLEVVTPEVLGESDHGNCITSLQLHPK (UniProt Q5QP82)	0.152	-0.291
DIAPH2_O60879_484_LDIDLTHLIDSCVNK (UniProt O60879)	0.0266	0.095
DYNC1H1_Q14204_3573_WQASSLPADDLCTENAIMLK (UniProt Q14204)	-0.0171	-0.286
DDX42_Q86XP3_382_ALQEGAEIVVCTPGR (UniProt Q86XP3)	0.0737	0.0996
DCP2_Q8IU60_391_KLQDNFETDAVYDLPSSSEDQLLEHAEGQPVACNGHCK (UniProt Q8IU60)	-0.209	-0.464

Target	probe-labelled cysteine peptide fold change (10 µM)	probe-labelled cysteine peptide fold change (50 µM)
DIP2A_Q14689_543_ALTQACGYSEAETLTNVLDFKR (UniProt Q14689)	0.205	0.286
DYNC1LI2_O43237_104_CNVWILDGDLYHK<|>DYNC1LI1_Q9Y6G9_117_CNVWILDGDLYHK (UniProt Q9Y6G9+O43237)	-0.0068	0.0237
DPYSL2_Q16555_133_SCCDYSLHVDISEWHK (UniProt Q16555)	0.131	-0.000105
DSN1_Q9H410_191_CFEDSNGK (UniProt Q9H410)	0.115	0.0971
DLD_P09622_484_VCHAHPTLSEAFR (UniProt P09622)	0.111	-0.123
CRYZL1_O95825_177_VISTACSLEDK (UniProt O95825)	0.0726	0.107
DDX24_Q9GZR7_599_SLVFANSISCIK (UniProt Q9GZR7)	0.479	0.567
CPNE8_Q86YQ8_118_HDFLGQVFCTLGEIVGSQGSR (UniProt Q86YQ8)	0.132	0.595
DECR2_Q9NUI1_53_HGCHTVIASR (UniProt Q9NUI1)	0.317	0.574
CRIP2_P52943_150_DWHRPCLR (UniProt P52943)	0.642	-0.0653
DNAJC2_Q99543_276_TLVDNAYSCDPR (UniProt Q99543)	-0.0127	-0.0992
DHRS7_Q9Y394_233_TELATYPGIIVSNICPGPVQSNIVENSLAGEVTK (UniProt Q9Y394)	-0.0824	0.0763
CUL4B_Q13620_248_YNLEELYQAVENLCSYK (UniProt Q13620)	0.033	0.163
DOCK8_Q8NF50_590_IQFMCGEDASNAMPVIFGK (UniProt Q8NF50)	-0.02	0.209
COX6B1_P14854_54_GGDISVCEWYQR (UniProt P14854)	-0.188	-0.269
CPSF3_Q9UKF6_223_FCNTVHDIVNR (UniProt Q9UKF6)	-0.0667	-0.11
CPSF4_O95639_162_RVICVNYLVGFCPEGPSCK (UniProt O95639)	-0.292	0.0715
DNAJC10_Q8IXB1_161_EFDAAVNSGELWFVNFYSPGCSHCHDLAPTWR (UniProt Q8IXB1)	0.476	-0.235
DPP9_Q86TI2_184_TQCSGPR (UniProt Q86TI2)	-0.111	-0.073
DDX41_Q9UJV9_540_ACDESVLMDLK (UniProt Q9UJV9)	-0.0247	-0.111
DOK3_Q7L591_323_LPELTRPQPCPLPR (UniProt Q7L591)	0.463	-0.185
DDX28_Q9NUL7_360_LHCIMPHVK (UniProt Q9NUL7)	-0.061	0.0889
DECR2_Q9NUI1_22_HLFCPDLLR (UniProt Q9NUI1)	0.0413	-0.0816
CORO7_P57737_75_VAHLGCHSDLVTDLDFSPFDDFLLATGSADR (UniProt P57737)	0.031	0.0305
CRYBG1_Q9Y4K1_1404_ISSVQPICLDSFTGPR (UniProt Q9Y4K1)	0.199	-0.0158
CSTF2_P33240_62_GYGFCEYQDQETALSAMR (UniProt P33240)	-0.512	-0.471

Reference: the supplement of paper PMC12067093, “Discovery and optimisation of a covalent ligand for TRIM25 and its application to targeted protein ubiquitination” (Chemical Science, 2025)
